Assay outcomes (PubChem)
In the library only some 1.1% were active in any assay of this set; here they are far more common.
HTR5A inv ctr: HTR5A inverse agonism, opioid heterodimer counter-screen; P47898; HTR5A cell line, luminescence; inhibition, % at 9.3 µM; 340,000 compounds, 0.083% hits; AID 504634; in the data active = inhibition mostly above about 23%, no sharp cut-off; inactive = mostly below about 18%;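 also: 0% = cells with DMSO and 100% = no-cell wells with DMSO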
Target sequence (P47898 whole entry, looked up): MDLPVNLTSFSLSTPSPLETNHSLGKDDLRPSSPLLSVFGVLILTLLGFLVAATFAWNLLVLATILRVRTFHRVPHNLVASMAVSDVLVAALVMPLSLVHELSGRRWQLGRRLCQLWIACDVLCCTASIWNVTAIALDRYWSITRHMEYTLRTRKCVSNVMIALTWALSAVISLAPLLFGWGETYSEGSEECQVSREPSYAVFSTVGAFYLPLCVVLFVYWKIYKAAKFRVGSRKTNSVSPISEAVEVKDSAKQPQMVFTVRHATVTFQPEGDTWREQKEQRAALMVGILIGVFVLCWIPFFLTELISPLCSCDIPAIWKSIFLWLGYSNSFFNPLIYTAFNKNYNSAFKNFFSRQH
MOR-DOR inv ag: mu-delta opioid heterodimer inverse agonism. cell-based MOR-DOR heterodimer luminescence. inhibition, % at 9.3 µM. 340,000 compounds, 0.21% hits. AID 504357; in the data active = inhibition above about 22%, passing the limit was not always enough;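 also: 0% = cells with DMSO and 100% = wells without cells with DMSO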
HTR5A ag: HTR5A agonism, opioid heterodimer counter-screen; HTR5A agonist assay, luminescence, cell-based; activation, % at 9.3 µM; 340,000 compounds, 0.61% hits; AID 504692; in the data active = activation mostly above about 9.5%, no sharp cut-off; inactive = mostly below about 7.6%;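 also: 0% = cells with vehicle only and 100% = reference agonist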
MOR-DOR ag-1: agonists of human mu-delta opioid receptor heterodimerization | activation, % at 9.3 µM | P35372+P41143 | AID 504326 | 340,000 compounds, 0.3% hits | cells, OPRM1-OPRD1 heterodimerization, luminescence;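 also: 0% = vehicle-treated cells and 100% = reference agonist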
MOR-DOR ag-2: opioid heterodimer agonism, HTR5A counter-screen | 800 compounds, 13% hits | shares compounds with HTR5A ag | activation, % at 9.3 µM | AID 504913 | U2OS counter-screen cells, complementation luminescence, 3 h
HTR5A ag confirm: confirmation of human HTR5A agonists; shares compounds with HTR5A ag; HTR5A agonist cell assay, luminescence; activation, % at 9.3 µM; 800 compounds, 17% hits; in the data active = activation above about 17%;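 also: 0% = cells with vehicle only and 100% = full reference agonist response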
Starred values were filed as active, the others as inactive; x = not tested or not shown; ! = not active in a repeat. Rule as the data show it, unless noted: active = activation above about 18%; inactive = the rest.

SMILES | HTR5A inv ctr | MOR-DOR inv ag | HTR5A ag | MOR-DOR ag-1 | MOR-DOR ag-2 | HTR5A ag confirm
COC(=O)c1[nH]c(=O)c2ccccc2c1OCc1ccccc1 | -7 | 12 | 1 | -2 | x | x
CCOC(=O)c1ccc(Nc2nc(-c3cccnc3)nc3ccccc23)cc1 | -75 | -39 | 29* | 8 | 0 | 2
O=c1[nH]c(C2CCN(S(=O)(=O)c3ccccc3F)CC2)nc2c1nnn2Cc1ccc(OC(F)(F)F)cc1 | 4 | -17 | 3 | 3 | x | x
CCCCCCCCCCOC(=O)Cn1c(COc2ccccc2)[n+](C)c2ccccc21 | -60 | -55 | 15* | 10 | 15 | 10
CC(C)c1ccccc1NCC(=O)N1CCN(Cc2ccccc2)CC1 | 6 | 2 | -2 | 0 | x | x
Cc1cccc(NS(=O)(=O)c2csc(C(N)=O)c2)c1C | -17 | 17 | 4 | -3 | x | x
COc1ccc(C(=O)Nc2cc(OC)ccc2OC)cc1 | -3 | 9 | -9 | -1 | x | x
Cc1ccc2oc(=O)c3cnn(CC(=O)NC4CCCCC4C)c3c2c1 (stereo not given) | -54 | -2 | 21* | 0 | 1 | 0
CN1C[C@H](C(=O)N[C@]2(C)O[C@@]3(O)[C@@H]4CCCN4C(=O)[C@H](Cc4ccccc4)N3C2=O)CC2c3cccc4[nH]cc(c34)C[C@H]21 (stereo not given in full) | -162 | -3 | 45* | 1 | -2 | 48*!
Cc1cc(F)ccc1S(=O)(=O)N1CCCOC1CNC(=O)C(=O)NCCc1c[nH]c2ccccc12 (stereo not given) | -75 | 4 | 16* | -1 | 43* | 4
COc1ccc(CN2C(=O)C(CC(C)C)Nc3ncnc(N4CCN(c5ccccn5)CC4)c32)cc1 (stereo not given) | 13 | -14 | -1 | 2 | x | x
Cc1ccc(NC(=S)NCC2CCN(C(C)c3ccccc3)C2)cc1 (stereo not given) | -1 | 4 | 2 | -1 | x | x
CS(=O)(=O)N1CCCC(C(=O)NCc2ccc(F)cc2)C1 (stereo not given) | -21 | 0 | 16* | 0 | 17 | 8
COc1ccc(C(=O)Nc2cccc([N+](=O)[O-])c2)cc1Br | -47 | -51 | 19* | 12 | 8 | 0
CC(=O)N1CCc2c(sc(NC(=O)Cc3ccc(C)cc3C)c2C#N)C1 | -2 | 9 | 0 | -2 | x | x
COc1ccc(-c2c(-c3ccsc3)oc(=O)c3cc(OC)c(OC)cc23)cc1 | -61 | -6 | 23* | 1 | 3 | 1
COc1ccccc1NC(=O)NC1(C)CCS(=O)(=O)C1 (stereo not given) | -11 | 8 | 4 | -1 | x | x
COc1ccc(C)cc1NC(=O)C/C(C)=N/NC(=O)Cc1cccc2ccccc12 | 2 | 9 | -1 | -2 | x | x
CCc1ccc2[nH]c(=O)c(CN(Cc3ccc4c(c3)OCO4)Cc3nnnn3C3CCCC3)cc2c1 | 3 | -48 | 19* | 8 | 6 | 2
COC(=O)C1=C(C)N(c2cc(Cl)cc(Cl)c2)C(=O)C1 | 2 | -8 | 15* | 1 | 0 | -2
N#C/C(=C\c1ccc(O)c(O)c1)C(=O)c1ccc(O)c(O)c1 | -34 | 4 | 10 | -1 | x | x
CCn1c(NC(=O)c2cccc(Cn3cc(Cl)cn3)c2)nc2ccccc21 | -51 | 0 | 20* | 0 | 6 | 12
COc1ccc(N(CC(=O)Nc2cccnc2)S(=O)(=O)c2ccc(C)cc2)cc1Cl | 3 | 7 | -1 | -1 | x | x
Oc1c(C(c2cccs2)N2CCN(c3cccc(Cl)c3)CC2)sc2ncnn12 (stereo not given) | 6 | -1 | 18* | 0 | 2 | 3
CCOC(=O)C1(CC2CC2)CCN(Cc2cn[nH]c2-c2ccccc2)CC1 | 5 | 8 | -2 | -2 | x | x
SMILES | HTR5A inv ctr | MOR-DOR inv ag | HTR5A ag | MOR-DOR ag-1 | MOR-DOR ag-2 | HTR5A ag confirm
O=C1c2cccc3c(O)ccc(c23)C(=O)N1Cc1ccccc1 | -6 | -39 | 17* | 9 | 20* | 1
CCOC(=O)c1c(C)oc2c1c(C=NCCO)c(O)c1ccccc12 | -46 | -48 | 17* | 9 | 4 | 4
CCOc1ccc(-n2nnnc2SCC(=O)Nc2cccc(O)c2)cc1 | -3 | 7 | 1 | -1 | x | x
O=C(NNc1ncc(C(F)(F)F)cc1Cl)c1c(Cl)cccc1Cl | 28 | 24 | -2 | -5 | x | x
COC(=O)c1c(C(=O)OC)c2n(c1C)Cc1ccccc1C2 | 1 | 6 | 15* | -1 | 0 | 3
CCC(=NNC(=O)c1ccc2c(c1)nc(C)n2CC)c1cc(F)ccc1O | -71 | 15 | 18* | -3 | 0 | 0
NS(=O)(=O)c1ccc(CNC(=O)CNC(=O)c2ccc(Br)o2)cc1 | -32 | 0 | 3 | 0 | x | x
Cc1ccccc1CN1[C@@H](C(C)C)COCCS1(=O)=O | 16 | 8 | 0 | -1 | x | x
Cn1nc(C(=O)OCC(=O)N2CCc3ccccc32)c2ccccc2c1=O | -7 | 13 | 2 | -2 | x | x
O=C1c2cc([N+](=O)[O-])ccc2-c2cc(Br)c(N=C(NO)C(F)(F)F)cc21 | -81 | -27 | 21* | 6 | 19* | 0
Cc1nn(-c2ccccc2)c2c1C(c1ccncc1)C(C#N)=C(N)O2 (stereo not given) | 3 | 10 | -1 | -2 | x | x
COc1ccc(CN(C)C(=O)c2ccc(Cl)c(S(=O)(=O)NCc3cccnc3)c2)cc1F | 8 | -1 | -3 | 0 | x | x
CCOc1cccc(/C=C/c2ccc3cccc(O)c3n2)c1O | 18 | -29 | -5 | 6 | x | x
CN1CCN(C(=O)c2cc([N+](=O)[O-])ccc2Cl)CC1 | 7 | 13 | -2 | -3 | x | x
CCOC(=O)C1=C(COC(=O)/C=C/c2ccco2)NC(=O)NC1C (stereo not given) | 3 | -23 | 16* | 4 | 4 | 0
COc1ccc(Cn2c(C)nc3oc4cc(OC)ccc4c(=O)c3c2=O)cc1 | -19 | 10 | 16* | -2 | 327* | 3
COc1cccc(CNC(=O)c2ccc(Cl)c(NC3=NC4CS(=O)(=O)CC4S3)c2)c1 (stereo not given) | 10 | 8 | -2 | -2 | x | x
O=C(COc1ccc(Cl)cc1Cl)NNC(=S)Nc1ccc(F)cc1 | -17 | 4 | -2 | -1 | x | x
COc1ccc(CN(C(=O)c2oc3ccc(F)cc3c2C)C2CCS(=O)(=O)C2)cc1 (stereo not given) | 4 | -9 | -1 | 2 | x | x
COc1cc(O)c(C(CCN2CCCCC2)c2ccc(N(C)C)cc2)c(OC)c1 (stereo not given) | -76 | -3 | 26* | 1 | 45* | -5
